Residues, ends and D or L forms follow the SMILES beside them. *: point of attachment. Cbz = O=C(OCc1ccccc1)*
Experiment: qHTS profiling of the MIPE4 collection as inhibitors of Plasmodium falciparum (3D7) proliferation (AID 743344);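 further: scaled between DMSO vehicle wells and 0.29 µM artemisinin as full inhibition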
Settings: P. falciparum 3D7 in erythrocytes, SYBR Green DNA fluorescence, 72 h; at 28.5 µM unless noted
Description: Plasmodium falciparum is a virulent malarial parasite that kills 1-2 million people worldwide each year. Transmitted by mosquitoes, the sporozoite form of the parasite enters the blood stream to infect hepatocytes, where they become merozoites that infect red blood cells (erythrocytes). Within erythrocytes, merozoites begin a […] cycle of growth and division, after which the parasite is released to infect new red blood cells. Gametocytes, which form within erythrocytes as well, circulate in the bloodstream and are ingested by the mosquito, thereby completing the life cycle. To profile malarial isolates for differential chemical responses and to identify inhibitors of malarial growth, an assay that measures P. falciparum growth and replication within erythrocytes was employed. This assay uses a DNA binding fluorescent dye (SYBR Green) to detect parasite DNA following cell lysis. Because mature erythrocytes lack DNA, only Plasmodium-derived DNA is detected.
The SYBR Green viability assay was adapted from a method described previously (Plouffe et al., 2008). For screening 3 ul culture medium was dispensed into 1536 well black clear bottom plates (Aurora Biotechnologies) using a Multidrop Combi (Thermo Fisher Scientific Inc.), 23 nL compounds in DMSO were added by a pin tool (Kalypsys), and 5 ul of erythrocytes infected with P. falciparum (0.3% parasitemia, 2.5% hematocrit final concentration) were added. The plates were incubated at 37 C in a humidified incubator in 5% CO2 for 72 h, and 2 ul lysis buffer (20 mM Tris HCl, 10 mM EDTA, 0.16% saponin, 1.6% triton X, 10X SYBR Green I supplied as 10,000X […] by Invitrogen) was added to each well. The plates were mixed for 25 sec with gentle shaking and incubated overnight at room temperature in the dark. The following morning, fluorescence intensity at 485(14) nm excitation and 535(25) nm emission wavelengths was measured on an EnVision (Perkin Elmer) plate reader. Plate reads were normalized relative to the control inhibitor (0.29 uM artemisinin) and vehicle (DMSO) wells present on each plate and then corrected by an algorithm using vehicle-only control plates at the beginning and end of the compound plate stack.

Compound	parasite growth, % of DMSO control
CC1(C)[C@H](O[C@H]2O[C@H](C(=O)O)[C@@H](O)[C@H](O)[C@H]2O[C@@H]2O[C@H](C(=O)O)[C@@H](O)[C@H](O)[C@H]2O)CC[C@@]2(C)[C@H]1CC[C@]1(C)[C@H]2C(=O)C=C2[C@H]3C[C@@](C)(C(=O)O)CC[C@]3(C)CC[C@]21C	99.2%
C=C[C@@H]1CN2CCC1C[C@H]2[C@H](O)c1ccnc2ccc(OC)cc12 (stereo not given in full)	10.4%
N#Cc1ccc(COC[C@H]2O[C@@H](n3c(NCc4ccc(Cl)c(Cl)c4)nc4c(N)ncnc43)[C@@H](O)[C@@H]2O)cc1	20.4%
Cn1cc(C=CC(=O)c2cccc(F)c2)cc1C=CC(=O)NO	69.1%
CC[C@H]1OC(=O)[C@H](C)[C@@H](O[C@H]2C[C@@](C)(OC)[C@@H](O)[C@H](C)O2)[C@H](C)[C@@H](O[C@@H]2O[C@@H](C)C[C@H](N(C)C)[C@@H]2O)[C@](C)(O)C[C@@H](C)C(=O)[C@H](C)[C@@H](O)[C@]1(C)O	60.1%
COc1ccc(Nc2nccc(NCCO)n2)cc1	67.2%
Cc1ccc(O)c(C(CCN(C(C)C)C(C)C)c2ccccc2)c1 (stereo not given)	11.8%
O=C1c2c(O)cccc2[C@@H]([C@@H]2O[C@H](CO)[C@@H](O)[C@H](O)[C@H]2O)c2cc(CO)cc(O)c21	96.2%
NC[C@H]1O[C@H](O[C@H]2[C@@H](O)[C@@H](O[C@H]3O[C@H](CO)[C@@H](O)[C@H](N)[C@@H]3O)[C@H](N)C[C@@H]2N)[C@H](N)C[C@H]1O	97.7%
CCc1c(O)cc(O)c(C(=O)c2ccc(OCCN3CCOCC3)c(OC)c2)c1CC(=O)N(CCOC)CCOC	4.87%
COC[C@H](NC(=O)c1cnc(C)s1)C(=O)N[C@@H](COC)C(=O)N[C@@H](Cc1ccccc1)C(=O)[C@@]1(C)CO1	5.4%
CC(C)n1cnc2c(NCCc3ccc(O)cc3)nc(-c3csc4ccccc34)nc21	5.76%
COc1cc(O)c2c(c1)C1OC1C[C@H](O)[C@H](O)C(=O)C=CC[C@H](C)OC2=O (stereo not given in full)	5.71%
N#Cc1c(NC(=O)c2cccc3ccccc23)sc2c1CCCC2	69.2%
CCOc1cc2ncc(C#N)c(Nc3ccc(OCc4ccccn4)c(Cl)c3)c2cc1NC(=O)C=CCN(C)C	7.93%
C=CCNc1c(O)cc2c(O)c1C[C@@H](C)C[C@H](OC)[C@@H](O)[C@@H](C)C=C(C)[C@H](OC(N)=O)[C@@H](OC)C=CC=C(C)C(=O)N2	4.69%
CC(C)C[C@@H](C=O)NC(=O)[C@H](CC(C)C)NC(=O)[C@H](CC(C)C)NC(=O)OCc1ccccc1 (Cbz-Leu-Leu-Leu-aldehyde)	4.63%
C[C@@H]1CC[C@@]2(OC1)OC1CC3C4CC=C5CC(O)CCC5(C)C4CCC3(C)C1[C@@H]2C (stereo not given in full)	94.4%
CC(Oc1ccc(O)cc1)(P(=O)(O)O)P(=O)(O)O	64.8%
COc1cccc2c1C(=O)c1c(O)c3c(c(O)c1C2=O)C[C@@](O)(C(=O)CO)C[C@H]3O[C@H]1C[C@H](N)[C@H](O)[C@H](C)O1	3.34%

Compound	parasite growth, % of DMSO control
C[C@H]1COc2c(N3CCN(C)CC3)c(F)cc3c(=O)c(C(=O)O)cn1c23	49.9%
CCCNS(=O)(=O)Nc1ncnc(OCCOc2ncc(Br)cn2)c1-c1ccc(Br)cc1	102%
C=C1C(=O)O[C@H]2[C@@H]1CCC(C)=CCC[C@@]1(C)O[C@@H]21	39.5%
Cc1cc(-c2nnc3n2CCCCC3)c(C)n1-c1ccccc1	23%
Cn1cnc(=N)c2[nH]cnc21	5.58%
CN(CC(=O)N(Cc1ccc(C2CCCCC2)cc1)c1ccc(C(=O)O)c(O)c1)S(=O)(=O)c1c(F)c(F)c(F)c(F)c1F	51%
CN1CCCN(C(=O)c2cccc(-c3ccc(C=C4C(=O)Nc5ccc(Cl)cc54)o3)c2)CC1	3.74%
Nc1ncn([C@@H]2O[C@H](CO)[C@@H](O)[C@@H]2O)c(=O)n1	100%
Cc1ccc(-n2[nH]c(C)c(N=Nc3cccc(-c4cccc(C(=O)O)c4)c3O)c2=O)cc1C	57%
CN1C(C(=O)Nc2ccccn2)=C(O)c2sc(Cl)cc2S1(=O)=O	64.4%
CC(=O)N1CCN(c2ccc(OCc3nn(C)c(C)c3-c3cccc4c(CCCOc5cccc6ccccc56)c(C(=O)O)n(Cc5cccnc5)c34)cc2)CC1	5.7%
NC(=NCCCCCCN=C(N)N=C(N)Nc1ccc(Cl)cc1)N=C(N)Nc1ccc(Cl)cc1	12.4%
COc1cc(OC)c(C=CS(=O)(=O)Cc2ccc(OC)c(NCC(=O)O)c2)c(OC)c1	88.3%
COc1cc(C[C@@H](CO)[C@H](CO)Cc2ccc(O)c(OC)c2)ccc1O	90.4%
CS(=O)(=O)N1CCc2c(-c3cnc(N)nc3)nc(N3CCOCC3)nc21	5.02%
CCN(CC)CCNC(=O)c1c(C)[nH]c(C=C2C(=O)Nc3ccc(F)cc32)c1C	4.82% [at 57.5 µM]
O=C(O)C[C@H](O)C[C@H](O)C=Cc1c(C2CC2)nc2ccccc2c1-c1ccc(F)cc1	94%
N#CC(=Cc1ccc(O)c(O)c1)C(=O)NCc1ccccc1	42.9%
N#Cc1c(C2CCNCC2)cc(-c2c(O)cccc2OCC2CC2)nc1N	12%
CC(C=CC1=C(C)CCCC1(C)C)=CC=CC(C)=CC(=O)Nc1ccc(O)cc1	4.7% [at 57.5 µM]
